The values below come from PubChem BioAssay.

The nature of test [1]: optical density shifts of acrAB sulA E. coli – strain DRC41, OD650, 48 h, E. coli filamentation inducer project, primary screen (AID 1152).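 Also: E. coli MC1000 strain DRC41 lacking acrAB efflux pump and sulA.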 Conditions: higher = more signal, called active from +8 up or from −8 down.
Test [2] is described as follows: probe aLefty1 binding on compound microarray – biochemical, small-molecule microarray, 635/667 nm fluorescence, primary screen (AID 1153).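 Also: score merges spot fluorescence with signal-to-noise ratio from the scanned slide images.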 The settings on record: higher = more signal.
Test [3] in a line: plasmodial surface anion channel blockers, osmotic lysis – cell-based, P. falciparum Indochina, OD700, 1 h, primary screen (AID 1154). Conditions: P. falciparum Indochina infected RBC osmotic lysis, higher = more signal, called active from +8 up or from −8 down.
Test [4] is described as follows: plasmodial surface anion channel blockers, osmotic lysis – cell-based, P. falciparum Indochina, OD700, 2 h, primary screen (AID 1155).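 Also: lysis reports solute entry through the parasite surface anion channel PSAC.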 Conditions: P. falciparum Indochina infected erythrocytes, higher = more signal, called active from +8 up or from −8 down.
Test [5] is described as follows: changes in parasitized red cell lysis, either direction – P. falciparum Indochina, OD700, 3 h, PSAC antagonist project, primary screen (AID 1156). The settings on record: P. falciparum-infected erythrocytes, osmotic lysis, higher = more signal, called active from +8 up or from −8 down.
Test [6] can be described thus: plasmodial surface anion channel blockers, osmotic lysis – cell-based, P. falciparum Indochina, OD700, 18 h, primary screen (AID 1157). Conditions: P. falciparum Indochina infected erythrocytes, osmotic lysis OD700, 18 h; higher = more signal, called active from +8 up or from −8 down.
Test [7] can be described thus: S6 kinase pathway phospho-S6 level changes – cell-based, A549, cytoblot, luminescence, serum-stimulated, primary screen (AID 1158).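 Also: serum-stimulated A549 lung adenocarcinoma cells; signal is phosphorylated S6 detected by cytoblot immunostaining with HRP secondary.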 The settings on record: 5 h, higher = more signal.
For test [8], the target named is NADPH oxidase 2 (Homo sapiens) (UniProt P04839). Description: compounds shifting NOX2 Amplex Red fluorescence – cell-based, HEK293-NOX2, PMA-stimulated, NOX inhibitor project, primary screen (AID 1159). Also: test concentration not given here. The settings on record: 45 min, higher = more signal, called active from +8 up or from −8 down.
Test [9] has as its target NADPH oxidase 4 (Homo sapiens) (UniProt Q9NPH5). Description: compounds shifting NOX4 Amplex Red fluorescence – cell-based, HEK293-NOX4, tetracycline-induced, NOX inhibitor project, primary screen (AID 1160). The settings on record: HEK293-NOX4, Amplex Red H2O2 fluorescence, 45 min; higher = more signal, called active from +8 up or from −8 down.
Test [10] has as its target NADPH oxidase 5 (Homo sapiens) (UniProt Q96PH1). The test is described as follows: compounds shifting NOX5 Amplex Red fluorescence – cell-based, HEK293-NOX5, NOX inhibitor project, primary screen (AID 1161). Conditions: HEK293-NOX5, ionomycin, 45 min, higher = more signal.
Test [11] can be described thus: compound effects on lung adenocarcinoma cell viability – A549, calcein-AM fluorescence, 48 h, basal, profiling panel (AID 1162). Also: test concentration not given here. Conditions: higher = more signal.
Test [12] in a line: compound effects on differentiated 3T3-L1 adipocyte viability – cell-based, 3T3-L1 adipocytes, calcein-AM fluorescence, 48 h, basal, profiling panel (AID 1163). Also: test concentration not given here. The settings on record: 3T3-L1 adipocytes viability, higher = more signal.
Test [13] in a line: compound effects on hepatocellular carcinoma cell viability – HepG2, calcein-AM fluorescence, 48 h, basal, profiling panel (AID 1164). Also: test concentration not given here. Conditions: higher = more signal.
Test [14] in a line: compound effects on multiple myeloma cell viability – MM1S, calcein-AM fluorescence, 48 h, basal, profiling panel (AID 1165). Also: test concentration not given here. Conditions: higher = more signal.
The nature of test [15]: calcein-AM signal in unstimulated myeloma cells – cell-based, calcein-AM fluorescence, 48 h, PK04 Diversity Set, profiling panel (AID 1166).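 Also: cells grown under basal conditions without added stimulus; test concentration not given here.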 Conditions: RPMI8226 myeloma viability, higher = more signal.
A short description of test [16]: JC-1 mitochondrial signal, unstimulated HepG2 cells – cell-based, JC-1 fluorescence, 24 h, 100 nL compound, profiling panel (AID 1167). Also: test concentration not given here. Conditions: HepG2 mitochondrial potential, higher = more signal.
Test [17] is described as follows: JC-1 mitochondrial signal, unstimulated adipocytes – cell-based, JC-1 fluorescence, 3T3-L1 adipocytes, 24 h, 100 nL compound, profiling panel (AID 1168). Also: test concentration not given here. The settings on record: JC-1 mitochondrial fluorescence, higher = more signal, called active from +8 up or from −8 down.
Test [18] in a line: JC-1 mitochondrial signal, unstimulated myeloma cells – cell-based, JC-1 fluorescence, RPMI8226, 24 h, 100 nL compound, profiling panel (AID 1169). Also: test concentration not given here. The settings on record: JC-1 mitochondrial potential fluorescence, higher = more signal.
Test [19] in a line: JC-1 mitochondrial signal, unstimulated MM1S myeloma – cell-based, JC-1 fluorescence, 24 h, 100 nL compound, profiling panel (AID 1170). Also: test concentration not given here. The settings on record: MM1S mitochondrial potential, higher = more signal.
Test [20] in a line: resazurin metabolic signal in A549 cells – cell-based, resazurin fluorescence, 24 h, PK04 Diversity Set, profiling panel (AID 1171). Also: test concentration not given here. Conditions: A549 viability, higher = more signal, called active from +8 up or from −8 down. For orientation: Alamar Blue is a resazurin reagent that responds to reducing activity.

SMILES strings stand for the structures. Calls of active or inactive are those of the source.

Chain of NADPH oxidase 2 (Homo sapiens) (P04839 whole entry, looked up): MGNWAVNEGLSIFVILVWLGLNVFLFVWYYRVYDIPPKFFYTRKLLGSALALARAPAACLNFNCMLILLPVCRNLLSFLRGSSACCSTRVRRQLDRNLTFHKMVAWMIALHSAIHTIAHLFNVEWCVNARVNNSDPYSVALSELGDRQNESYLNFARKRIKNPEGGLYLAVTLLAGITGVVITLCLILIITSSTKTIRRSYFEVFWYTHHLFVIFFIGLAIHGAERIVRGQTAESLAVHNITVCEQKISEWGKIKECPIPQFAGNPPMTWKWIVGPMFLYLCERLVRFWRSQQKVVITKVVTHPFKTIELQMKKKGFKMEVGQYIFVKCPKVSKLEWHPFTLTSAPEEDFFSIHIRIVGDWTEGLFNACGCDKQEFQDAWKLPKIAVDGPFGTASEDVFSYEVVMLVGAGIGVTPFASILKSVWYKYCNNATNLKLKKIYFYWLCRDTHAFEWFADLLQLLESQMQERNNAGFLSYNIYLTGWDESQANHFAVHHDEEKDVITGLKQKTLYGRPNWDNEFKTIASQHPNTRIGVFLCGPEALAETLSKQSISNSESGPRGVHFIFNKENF
Chain of NADPH oxidase 4 (Homo sapiens) (Q9NPH5 whole entry, looked up): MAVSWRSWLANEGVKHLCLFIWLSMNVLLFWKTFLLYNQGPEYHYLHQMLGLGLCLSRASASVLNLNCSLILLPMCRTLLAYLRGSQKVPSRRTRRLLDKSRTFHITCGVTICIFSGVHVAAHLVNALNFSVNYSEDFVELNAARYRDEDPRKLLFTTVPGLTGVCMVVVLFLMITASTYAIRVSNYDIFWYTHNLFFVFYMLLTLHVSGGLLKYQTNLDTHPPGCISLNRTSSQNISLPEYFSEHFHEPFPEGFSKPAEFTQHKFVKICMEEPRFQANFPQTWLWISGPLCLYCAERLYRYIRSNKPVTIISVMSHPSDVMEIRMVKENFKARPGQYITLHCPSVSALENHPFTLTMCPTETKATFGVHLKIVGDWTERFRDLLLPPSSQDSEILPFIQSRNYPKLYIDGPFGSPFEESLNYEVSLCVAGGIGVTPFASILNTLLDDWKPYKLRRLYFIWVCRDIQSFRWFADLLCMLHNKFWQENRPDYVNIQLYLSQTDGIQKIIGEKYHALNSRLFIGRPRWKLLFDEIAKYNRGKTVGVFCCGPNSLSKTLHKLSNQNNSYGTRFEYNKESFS
Chain of NADPH oxidase 5 (Homo sapiens) (Q96PH1 whole entry, looked up): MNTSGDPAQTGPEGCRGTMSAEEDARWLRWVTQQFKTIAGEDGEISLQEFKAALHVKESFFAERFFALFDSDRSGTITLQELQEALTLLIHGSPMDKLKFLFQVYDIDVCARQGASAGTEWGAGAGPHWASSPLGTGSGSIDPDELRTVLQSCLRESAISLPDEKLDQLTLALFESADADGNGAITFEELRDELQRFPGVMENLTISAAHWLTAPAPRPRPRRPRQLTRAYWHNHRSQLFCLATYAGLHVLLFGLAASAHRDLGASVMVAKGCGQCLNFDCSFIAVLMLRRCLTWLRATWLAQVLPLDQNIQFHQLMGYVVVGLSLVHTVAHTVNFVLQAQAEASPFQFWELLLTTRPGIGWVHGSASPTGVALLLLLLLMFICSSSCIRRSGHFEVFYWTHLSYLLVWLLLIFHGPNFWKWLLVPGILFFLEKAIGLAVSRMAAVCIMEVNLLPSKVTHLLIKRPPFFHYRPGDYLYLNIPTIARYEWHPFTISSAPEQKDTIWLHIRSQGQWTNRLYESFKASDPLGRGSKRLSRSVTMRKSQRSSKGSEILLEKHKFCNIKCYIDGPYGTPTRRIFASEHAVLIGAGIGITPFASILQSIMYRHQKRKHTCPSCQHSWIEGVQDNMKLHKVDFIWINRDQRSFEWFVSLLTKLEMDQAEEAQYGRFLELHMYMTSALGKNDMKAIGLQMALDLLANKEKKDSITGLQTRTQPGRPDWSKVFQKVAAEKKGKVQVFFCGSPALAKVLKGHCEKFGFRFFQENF

On to `[N-]=[N+]=NCc1ccccc1[C@@H]1OC(c2ccc(OCCCO)cc2)=N[C@]1(CCS(=O)(=O)c1ccccc1)C(=O)N1CCOCC1`, for which the z-score in [1] is 1.79 (inactive); in [3], 26.1 (active); in test [4], 12.5 (active); in test [5], 3.79 (inactive); in test [6] it was 0.45 (inactive); in test [7], 1.88. Also, the z-score is 1.21 (inactive) in test [8]; 1.18 (inactive) in test [9]; 1.2 in [10]; 0.761 in test [11]; 1.96 in [12]; 0.502 in [13]. Moreover, the z-score was 0.191 in test [14]; -1.6 in test [15]; 2.29 in test [16]; 0.78 (inactive) in [17]; -0.356 in test [18]; -0.412 in test [19]. In addition, the z-score in test [20] was 0.218 (inactive). The compound further had a composite z-score in [2] of 0.533.
Regarding `COc1ccc([C@H]2OC[C@@H]3CCC(=O)N32)cc1`, the z-score in test [1] is 0.0137 (inactive); in test [3], 0.4 (inactive); in test [4], 0.698 (inactive); in test [5] it was -0.297 (inactive); in test [6], 0.48 (inactive); in test [7] it was 0.0166. The z-score in [8] is 0.982 (inactive); in test [9], 0.342 (inactive); in test [10], -0.0609; in test [11], -0.245; in [12], -0.315; in [13] it was -0.0392. Also, the z-score in test [14] was -0.804; in test [15], 0.502; in test [16], 0.0252; in test [17] it was -0.139 (inactive); in test [18], -0.225; in test [19], -0.1. Further, the z-score in test [20] was 0.109 (inactive). This compound came in with a composite z-score in test [2] of 0.0868.
For the compound `O=C(O)[C@@]1(CCS(=O)(=O)c2ccccc2)N=C(c2ccc(OCCCO)cc2)O[C@H]1c1ccccc1`, the z-score is 0.183 (inactive) in [1]; 22.6 (active) in test [3]; 4.96 (inactive) in test [4]; 0.178 (inactive) in test [5]; 0.789 (inactive) in test [6]; -0.238 in test [7]. Besides, the z-score in test [8] was -0.333 (inactive); in [9], 1.66 (inactive); in [10], 1.26; in test [11] it was -0.932; in test [12], 0.784; in test [13], -0.258. Besides, the z-score in test [14] is -0.839; in test [15] it was -1.04; in [16], 0.591; in [17] it was -0.249 (inactive); in test [18] it was -0.178; in test [19], -0.51. Besides, the z-score in test [20] was 0.761 (inactive). Also, the composite z-score in test [2] came to 0.0458.
Regarding `CC(C)[Si](C#C[Si](C(C)C)(C(C)C)C(C)C)(O[C@H](C)c1cn(Cc2ccccc2)nn1)C(C)C`, the z-score in test [1] is 1.82 (inactive); in test [3] it was -0.0395 (inactive); in [4], 0.0422 (inactive); in test [5] it was -0.915 (inactive); in test [6], 0.0635 (inactive); in test [7], -0.217. The z-score in test [8] is 0.667 (inactive); in test [9], -0.748 (inactive); in test [10], -2.82; in test [11] it was 1.25; in [12], -0.425; in test [13], 0.592. The z-score in test [14] was 0.636; in [15] it was -1.67; in test [16], 1.92; in [17], -0.367 (inactive); in test [18], 0.0518; in [19] it was -0.542. Moreover, in test [20], the z-score was 0.236 (inactive). Besides, the composite z-score in [2] came out at 0.0509.
Regarding `Cc1ccc(S[C@]2(C(=O)O)CC(=O)N(Cc3ccccc3C(F)(F)F)[C@@H]2c2ccc(CO)cc2I)cc1`, the z-score in test [1] was -1.17 (inactive); in test [3], 6.52 (inactive); in [4] it was 0.427 (inactive); in [5], 0.591 (inactive); in test [6], 0.402 (inactive); in [7] it was 0.0721. Besides, the z-score was 1.63 (inactive) in test [8]; -1.72 (inactive) in test [9]; 1.12 in test [10]; 0.0342 in [11]; -0.217 in [12]; -0.742 in test [13]. Further, the z-score in [14] is -3.22; in test [15], -1.5; in test [16], -1.06; in test [17] it was -0.438 (inactive); in test [18] it was -0.275; in test [19], -1.48. In test [20], the z-score is 0.834 (inactive). Also, the composite z-score in test [2] was 0.737.
`COC(=O)c1c(CC[C@@H](CO)NC(=O)N[C@H](Cc2ccccc2)Cn2cc(-c3ccccn3)nn2)oc(C(C)=O)c1C(=O)OC`: the z-score in test [1] was -0.72 (inactive); in [3], 27.1 (active); in [4], 12.7 (active); in test [5], 0.729 (inactive); in test [6], 1.41 (inactive); in test [7], 0.032. The z-score in test [8] was -1.52 (inactive); in test [9] it was 0.594 (inactive); in [10], 1.24; in test [11], 0.372; in test [12], 0.337; in test [13] it was -0.362. For the same compound, the z-score is 0.258 in test [14]; -0.406 in test [15]; -0.607 in test [16]; -0.821 (inactive) in test [17]; -0.0316 in test [18]; -0.131 in test [19]. Also, in [20], the z-score was -0.533 (inactive). This compound yielded a composite z-score in [2] of -0.194.
As to `C=C(C)[C@@H]1CC=C(C(O)C2C=CC3C(=O)NC(=O)C3N2Nc2ccc(Cl)cc2Cl)CC1` (stereo not given in full), the z-score is -2.9 (inactive) in [1]; 5.74 (inactive) in test [3]; 1.4 (inactive) in [4]; -0.372 (inactive) in test [5]; 1.61 (inactive) in test [6]; -1.02 in test [7]. The z-score is -2.38 (inactive) in [8]; -6.41 (inactive) in test [9]; -3.51 in test [10]; -3.8 in test [11]; 0.641 in test [12]; -3.88 in test [13]. Moreover, the z-score in test [14] is -3.71; in test [15] it was -3.89; in [16], -3.7; in [17], -0.432 (inactive); in test [18], -0.934; in test [19], -0.944. Further, in test [20], the z-score is -2.76 (inactive). The same compound gave a composite z-score in test [2] of 0.266.
Take `CC(C)[Si](C#CCCCC#N)(Oc1ccccc1Br)C(C)C`: the z-score in test [1] is -0.4 (inactive); in test [3], 0.614 (inactive); in test [4] it was 1.01 (inactive); in test [5], -0.494 (inactive); in test [6], 0.823 (inactive); in test [7] it was -0.49. Besides, the z-score in test [8] was -0.273 (inactive); in test [9] it was -0.161 (inactive); in [10], -0.18; in test [11], 0.551; in test [12] it was -0.924; in test [13] it was 0.235. The z-score in test [14] is -0.887; in [15], -0.181; in test [16], -0.247; in test [17], -0.183 (inactive); in test [18], -0.756; in test [19], 0.2. In addition, the z-score in test [20] was -0.0106 (inactive). This compound also gave a composite z-score in test [2] of -0.104.
As to `[N-]=[N+]=Nc1ccccc1[C@H]1OC(c2ccc(OCCCO)cc2)=N[C@@]1(CCS(=O)(=O)c1ccccc1)C(=O)NCc1ccccc1`, the z-score in test [1] was -0.795 (inactive); in test [3], 28.1 (active); in test [4] it was 27.8 (active); in test [5], 1.64 (inactive); in [6], 1.92 (inactive); in test [7], -0.234. For the same compound, the z-score in test [8] was 0.443 (inactive); in test [9], 0.184 (inactive); in test [10], -0.852; in test [11], -0.0804; in test [12], -0.337; in test [13], -0.777. Also, the z-score is -0.99 in test [14]; -0.816 in test [15]; -0.337 in test [16]; -0.327 (inactive) in test [17]; -0.929 in test [18]; -0.673 in test [19]. In addition, the z-score in [20] was 1.09 (inactive). The compound further yielded a composite z-score in test [2] of 0.373.
